# In PubChem BioAssay (NCATS):
# “And” between values parts separate entries of the source, which are not always exact repeats. Equal entries are not always repeated. Values without a mark were called inactive.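 The calls were made as follows: active = compounds whose dose series gives a full or clear partial fitted curve of increased nuclear translocation; inconclusive = weak partial curve or effect only at the top dose; inactive = no dose-dependent translocation response.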 Numbered stars: 1 amine (or outer) side, 2 acyl side, 3 side chain; on linkers, the order of the positions; unused ones are H or OH. Bridge positions count the residues as written; N and C are the ends. Square brackets hold non-standard residues; d marks the D form. Peptide text beside a SMILES is read from it. I, II: the chains in the order shown. Actinocin(9to1) = Cc1c2oc3c(C)ccc(C(=O)[*:1])c3nc-2c(C(=O)[*:2])c(N)c1=O; aThr = C[C@H](O)[C@H](N)C(=O)O; NMeV = CN[C@H](C(=O)O)C(C)C; Sar = CNCC(=O)O
# Biological target: Glucocorticoid receptor (Homo sapiens) (UniProt P04150)
# Sequence (P04150 whole entry, looked up): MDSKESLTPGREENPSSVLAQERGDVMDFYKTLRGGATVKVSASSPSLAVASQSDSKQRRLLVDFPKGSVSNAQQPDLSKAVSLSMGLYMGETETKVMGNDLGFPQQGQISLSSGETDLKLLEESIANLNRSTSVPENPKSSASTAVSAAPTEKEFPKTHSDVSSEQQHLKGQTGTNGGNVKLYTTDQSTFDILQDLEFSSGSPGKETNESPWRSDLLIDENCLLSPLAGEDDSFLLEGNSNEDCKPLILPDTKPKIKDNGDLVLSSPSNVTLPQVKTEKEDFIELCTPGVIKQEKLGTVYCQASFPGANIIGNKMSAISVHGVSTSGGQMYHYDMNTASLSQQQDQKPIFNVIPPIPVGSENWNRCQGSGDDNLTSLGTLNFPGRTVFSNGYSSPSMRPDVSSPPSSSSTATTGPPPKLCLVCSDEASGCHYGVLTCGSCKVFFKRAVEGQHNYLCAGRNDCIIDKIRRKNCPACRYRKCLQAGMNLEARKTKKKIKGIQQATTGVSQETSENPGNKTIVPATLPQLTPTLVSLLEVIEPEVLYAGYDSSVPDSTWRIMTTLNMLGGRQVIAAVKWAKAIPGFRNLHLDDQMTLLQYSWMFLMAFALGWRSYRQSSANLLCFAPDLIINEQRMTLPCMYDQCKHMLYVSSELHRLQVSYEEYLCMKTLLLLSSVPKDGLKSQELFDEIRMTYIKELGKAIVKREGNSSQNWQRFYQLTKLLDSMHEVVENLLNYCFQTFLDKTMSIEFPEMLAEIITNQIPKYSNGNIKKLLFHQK
# Assay: GR-GFP Redistribution (AID 450)
# Conditions: U2OS GR-GFP nuclear translocation, laser cytometry, 2 h
# Excerpt: NIH Molecular Libraries Screening Centers Network [MLSCN]
# NIH Chemical Genomics Center [NCGC]
# The glucocorticoid receptor (GR) Redistribution assay (BioImage) enables the visualization of GR cytoplasmic to nuclear translocation by the use of a GR-GFP fusion. GR is normally cytosolic, however ligands such as dexamethasone, cause nuclear translocation where the protein binds to response elements and interacts with various co-factors to modulate transcription. Because both functional agonists and antagonists can induce nuclear translocation, this assay can detect ligands regardless of their effects on gene expression. GR-GFP expressing U20S cells were used here. Dexamethasone was the positive control for translocation and data normalization. Detection of nuclear translocation was performed in 1536-well plates using the Acumen laser scanning plate cytometer (TTP LabTech). Validation of this assay and a detailed protocol have been described.
# NCGC Assay Protocol Summary:
# GR-GFP U2OS cells were maintained in DMEM with Glutamax and high glucose, 1% v/v penicillin-streptomycin, and 0.5 mg/mL Geneticin. For cell culture, 10% […] fetal bovine serum (FBS) was used (Invitrogen #26140-079). For cell plating 10% dextran, charcoal-stripped FBS (Hyclone SH30068.03) was used. U2OS cells were trypsin treated, suspended in medium, and passed through a 40 um basket filter. The cells were seeded at 600 cells/5 uL/well into clear-bottom black sided 1536-well plates and incubated for approximately 20 hrs, 37degC, 5%, CO2 in a tissue culture incubator. Twenty-three nL of compound was delivered by pin tool and the plates were incubated as above for 2 hrs. The compounds were tested as a 7-point titration ranging from 46 uM to 0.6 nM. The cells were fixed using the Kalypsys Washer/Dispenser station. The fixing protocol involved aspiration of the cell media, addition of 6 uL/well of PBS, aspiration of PBS, addition of 5uL/well of 100% methanol, aspiration of methanol, and addition of 3 uL/well PBS with 1.5 uM propidium iodide (PI). The plates were read by the Acumen Explorer using a 1 x 8 um scan of the whole well area. PI fluorescence triggered the collection of PI and GFP signals. A nuclei population was defined by a 10 to 100 um width and depth filter that eliminated small and large fluorescent particles. Two subpopulations of nuclei were then defined by peak intensity of GFP fluorescence to obtain translocated and untranslocated objects. The number of translocated objects was used for data normalization.
# Keywords: NIH Roadmap, MLSCN, MLI, MLSMR, sOGT, qHTS, NCGC
# Potency is read from the fitted curve at half-maximal effect.
row,SMILES,Potency
1,CN1CCc2cc3c(cc2[C@@H]1[C@@H]1C(=O)Oc2c1ccc1c2OCO1)OCO3,> 46 µM
2,c1ccc2oc(C3=NCCN3)cc2c1,> 46 µM
3,OC[C@@H](O)COc1cccc2ccccc12,> 46 µM
4,CC(C)[C@@H]1C(=O)N(S(C)(=O)=O)[C@H]2CCN(C(=O)/C=C\CN3CCCCC3)[C@@H]12,> 46 µM
5,Nc1nc(Nc2ccccc2)nc2c1ncn2[C@@H]1O[C@@H](CO)[C@H](O)[C@H]1O,> 46 µM
6,OC[C@@H]1O[C@@H](n2cnc3c(N[C@H]4CCC[C@@H]4O)ncnc32)[C@H](O)[C@H]1O,> 46 µM
7,COc1cc2c(cc1OC)C(c1ccc(N)cc1)=NNC(=O)C2,> 46 µM
8,N[C@@H](CSS(=O)(=O)O)C(=O)O,> 46 µM
9,Fc1ccc([C@H]2CCNC[C@H]2COc2ccc3c(c2)OCO3)cc1,> 46 µM
10,COc1ccc2[nH]c(-c3ccccc3)c(CCNC(C)=O)c2c1,> 46 µM
11,N=C(N)S/C=C\C(=O)O,> 46 µM
12,CC(=O)O[C@H]1C[C@H]2CC[C@@H]3[C@H]4C[C@@H]([N+]5(C)CCCCC5)[C@@H](OC(C)=O)[C@]4(C)CC[C@@H]3[C@@]2(C)C[C@@H]1[N+]1(C)CCCCC1,> 46 µM
13,O=C(c1ccc(F)cc1)C1CCN(CCCCc2ccccc2)CC1,> 46 µM
14,CN(CCc1ccc(Cl)c(Cl)c1)C[C@@H](O)COc1ccc(NS(C)(=O)=O)cc1,> 46 µM
15,CCS(=O)(=O)N(C)[C@@H]1c2cc(C#N)ccc2OC(C)(C)[C@H]1O,> 46 µM
16,C#CCCCCCCCCCCCCCCCC(=O)O,> 46 µM
17,CCCCCCCCCCCC(=O)O[C@H](CC(=O)O)C[N+](C)(C)C,> 46 µM
18,CNC(=O)[C@H]1O[C@H](n2cnc3c(NCc4cccc(I)c4)ncnc32)[C@@H](O)[C@@H]1O,> 46 µM
19,CCN(CC)CCOC(=O)C1(c2ccc([N+](=O)[O-])cc2)CCCC1,> 20.6 µM and > 46 µM
20,COC(=O)/C=C\c1cc(O)ccc1O,> 46 µM

row,SMILES,Potency
1,CCCCC[C@H](O)/C=C/[C@@H]1[C@@H](CCCCCCC(=O)O)[C@@H](O)C[C@H]1O,> 20.6 µM
2,NC1(C(=O)O)C[C@H](C(=O)O)[C@H](C(=O)O)C1 (stereo not given in full),> 46 µM
3,CC(=O)NCCc1c(Cc2ccccc2)[nH]c2ccccc12,> 46 µM
4,CCCCCCCCCCCCCCCC(=O)O[C@H](CC(=O)O)C[N+](C)(C)C,> 46 µM
5,Cc1ncc2c(c1O)COP(=O)(O)OC2,> 46 µM
6,CSc1nc(NC2CCCC2)c([N+](=O)[O-])c(NC2CCCC2)n1,> 46 µM
7,CCCCC#Cc1nc(NC)c2ncn([C@@H]3O[C@@H](CO)[C@H](O)[C@H]3O)c2n1,> 46 µM
8,N#Cc1cc2[nH]c(=O)c(=O)[nH]c2cc1[N+](=O)[O-],> 46 µM
9,C[C@@]12C(=O)OC(=O)[C@@]1(C)[C@@H]1CC[C@@H]2O1,> 46 µM
10,COc1ccc2c(c1)c(CC(=O)N1CCOCC1)c(C)n2C(=O)c1ccc(Cl)cc1,> 46 µM
11,CCCCCC#CCC#CCC#CCC#CCCCC(=O)O,> 20.6 µM
12,N[C@](CC1c2ccccc2Oc2ccccc21)(C(=O)O)[C@@H]1C[C@@H]1C(=O)O,> 46 µM
13,Cc1c2ccccc2c(CSC(=N)N)c2ccccc12,> 46 µM
14,"Cc1c2oc3c(C)ccc(C(=O)N[C@@H]4C(=O)N[C@@H](C(C)C)C(=O)N5CCC[C@@H]5C(=O)N(C)CC(=O)N(C)[C@@H](C(C)C)C(=O)O[C@H]4C)c3nc-2c(C(=O)N[C@@H]2C(=O)N[C@@H](C(C)C)C(=O)N3CCC[C@@H]3C(=O)N(C)CC(=O)N(C)[C@@H](C(C)C)C(=O)O[C@H]2C)c(N)c1=O (I: [aThr]V[dP][Sar][NMeV] / II: [aThr]V[dP][Sar][NMeV]; ester I:1-I:C, II:1-II:C; linker I:N-II:N via Actinocin(9to1))",> 46 µM
15,NC1=NCCCC1,> 46 µM
16,CSc1nc(N)c2ncn([C@H]3O[C@H](COP(=O)(O)OP(=O)(O)OP(=O)(O)O)[C@@H](O)[C@@H]3O)c2n1,> 46 µM
17,Cc1cccc(/C=C\c2ccccc2)n1,> 46 µM
18,Cc1c(-c2ccc(Cl)cc2)noc1C1CCN(CCc2ccccc2)CC1,> 46 µM
19,CC[C@]1(c2ncc[nH]2)Cc2ccccc2O1,> 46 µM
20,C[C@]12CC3CC(N)(C1)C[C@@](C)(C3)C2,> 46 µM
